Reference: PubChem BioAssay AID1159580 (chemical genetic matrix, 2015)
The whole screen tested about 5,500 compounds, of which about 2,000 (36%) were called active. About 18% were inconclusive and are not listed. No stated cut-off is given here; in the data, active means normalized growth mostly below about 0.91 (no sharp cut-off); inconclusive means no clear call, values can overlap the other calls; inactive means mostly above about 0.92. Some of the results follow.

Experiment: chemical genetic growth profiling, strain panel (AID 1159580);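 further: tested at 20 µM; growth read once vehicle control cultures reached saturation at 30 °C; 1 = growth at the plate median or of vehicle wells; lower values mean less growth of the strain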
Details: growth OD

Measured: normalized growth

NS(=O)(=O)c1cc2c(cc1Cl)NC(C(Cl)Cl)NS2(=O)=O (stereo not drawn)
inactive: S. cerevisiae deletion strains, locus YKL009W, strain mrt4, active compounds read low 1.02 | S. cerevisiae deletion strains, locus YKL068W, active compounds read low 1 | S. cerevisiae deletion strains, locus YKL085W, strain MDH1 (second series), active compounds read low 1.01 | S. cerevisiae deletion strains, locus YKL085W, strain MDH1, active compounds read low 1.01 | S. cerevisiae deletion strains, locus YKL160W, strain elf1, active compounds read low 1 | S. cerevisiae deletion strains, locus YKL190W, strain CNB1, active compounds read low 1.02 | S. cerevisiae deletion strains, locus YKR001C, strain vps1, active compounds read low 1.03 | S. cerevisiae deletion strains, locus YKR026C, strain gcn3, active compounds read low 0.99 | S. cerevisiae deletion strains, locus YKR091W, strain srl3, active compounds read low 0.97 | S. cerevisiae deletion strains, locus YLL001W, strain dnm1, active compounds read low 1.01 | S. cerevisiae deletion strains, locus YLL026W, active compounds read low 0.991 | S. cerevisiae deletion strains, locus YLL041C, strain sdh2, active compounds read low 0.988 | S. cerevisiae deletion strains, locus YLR027C, strain aat2, active compounds read low 0.985 | S. cerevisiae deletion strains, locus YLR039C, strain RIC1, active compounds read low 1.06 | S. cerevisiae deletion strains, locus YLR058C, strain SHM2, active compounds read low 1.02 | S. cerevisiae deletion strains, locus YLR102C, strain apc9, active compounds read low 1.01 | S. cerevisiae deletion strains, locus YLR113W, strain HOG1, active compounds read low 0.996 | S. cerevisiae deletion strains, locus YLR221C, strain rsa3, active compounds read low 0.949 | S. cerevisiae deletion strains, locus YLR258W, strain gsy2, active compounds read low 0.977 | S. cerevisiae deletion strains, locus YLR262C, strain YPT6 (second series), active compounds read low 0.999 | S. cerevisiae deletion strains, locus YLR262C, strain YPT6, active compounds read low 1.05 | S. cerevisiae deletion strains, locus YLR268W, strain sec22, active compounds read low 1.04 | S. cerevisiae deletion strains, locus YLR320W, strain mms22, active compounds read low 0.972 | S. cerevisiae deletion strains, locus YLR330W, strain CHS5, active compounds read low 1 | S. cerevisiae deletion strains, locus YLR342W, strain FKS1 (second series), active compounds read low 1.02 | S. cerevisiae deletion strains, locus YLR342W, strain FKS1, active compounds read low 0.993 | S. cerevisiae deletion strains, locus YLR357W, strain rsc2, active compounds read low 0.956 | S. cerevisiae deletion strains, locus YLR370C, strain arc18, active compounds read low 0.985 | S. cerevisiae deletion strains, locus YLR371W, strain rom2, active compounds read low 1.02 | S. cerevisiae deletion strains, locus YLR384C, strain iki3, active compounds read low 0.973 | S. cerevisiae deletion strains, locus YLR418C, strain cdc73, active compounds read low 1.05 | S. cerevisiae deletion strains, locus YML016C, strain PPZ1, active compounds read low 1 | S. cerevisiae deletion strains, locus YML032C, strain rad52, active compounds read low 1.02 | S. cerevisiae deletion strains, locus YML120C, strain ndi1, active compounds read low 0.986 | S. cerevisiae deletion strains, locus YML124C, strain tub3, active compounds read low 1.02 | S. cerevisiae deletion strains, locus YMR058W, strain fet3, active compounds read low 0.982 | S. cerevisiae deletion strains, locus YMR078C, strain ctf18, active compounds read low 1.02 | S. cerevisiae deletion strains, locus YMR125W, strain sto1, active compounds read low 0.966 | S. cerevisiae deletion strains, locus YMR129W, active compounds read low 0.97 | S. cerevisiae deletion strains, locus YMR205C, strain PFK2, active compounds read low 0.994 | S. cerevisiae deletion strains, locus YMR223W, strain ubp8, active compounds read low 1.01 | S. cerevisiae deletion strains, locus YMR231W, strain pep5, active compounds read low 0.971 | S. cerevisiae deletion strains, locus YMR263W, strain SAP30, active compounds read low 1.01 | S. cerevisiae deletion strains, locus YMR307W, strain GAS1, active compounds read low 1 | S. cerevisiae deletion strains, locus YNL067W, strain RPL9B, active compounds read low 1.01 | S. cerevisiae deletion strains, locus YNL071W, strain lat1, active compounds read low 0.981 | S. cerevisiae deletion strains, locus YNL183C, strain NPR1, active compounds read low 0.943 | S. cerevisiae deletion strains, locus YNL209W, strain ssb2, active compounds read low 0.997 | S. cerevisiae deletion strains, locus YNL233W, strain BNI4, active compounds read low 1.01 | S. cerevisiae deletion strains, locus YNL248C, strain rpa49, active compounds read low 0.935 | S. cerevisiae deletion strains, locus YNL250W, strain rad50, active compounds read low 1.02 | S. cerevisiae deletion strains, locus YNL271C, strain bni1, active compounds read low 1.01 | S. cerevisiae deletion strains, locus YNL298W, strain CLA4, active compounds read low 1.01 | S. cerevisiae deletion strains, locus YNL307C, strain MCK1, active compounds read low 1.03 | S. cerevisiae deletion strains, locus YNL322C, strain KRE1 (second series), active compounds read low 0.968 | S. cerevisiae deletion strains, locus YNR049C, strain mso1, active compounds read low 0.971 | S. cerevisiae deletion strains, locus YNR052C, strain pop2, active compounds read low 1.01 | S. cerevisiae deletion strains, locus YOL006C, strain TOP1, active compounds read low 1.02 | S. cerevisiae deletion strains, locus YOL012C, strain htz1 0.822 | S. cerevisiae deletion strains, locus YOL147C, strain pex11, active compounds read low 1.01 | S. cerevisiae deletion strains, locus YOR001W, strain rrp6, active compounds read low 0.978 | S. cerevisiae deletion strains, locus YOR061W, strain CKA2, active compounds read low 1 | S. cerevisiae deletion strains, locus YOR069W, strain VPS5, active compounds read low 1.01 | S. cerevisiae deletion strains, locus YOR070C, strain gyp1, active compounds read low 0.983 | S. cerevisiae deletion strains, locus YOR080W, strain dia2, active compounds read low 0.984 | S. cerevisiae deletion strains, locus YOR083W, strain WHI5, active compounds read low 0.982 | S. cerevisiae deletion strains, locus YOR106W, strain vam3, active compounds read low 1.01 | S. cerevisiae deletion strains, locus YOR136W, strain idh2, active compounds read low 1.01 | S. cerevisiae deletion strains, locus YOR144C, strain elg1, active compounds read low 1 | S. cerevisiae deletion strains, locus YOR184W, strain ser1, active compounds read low 1.02 | S. cerevisiae deletion strains, locus YOR231W, strain MKK1, active compounds read low 0.98 | S. cerevisiae deletion strains, locus YOR265W, strain rbl2, active compounds read low 0.981 | S. cerevisiae deletion strains, locus YOR270C, strain vph1, active compounds read low 0.967 | S. cerevisiae deletion strains, locus YOR290C, strain snf2, active compounds read low 0.945 | S. cerevisiae deletion strains, locus YOR316C, strain cot1, active compounds read low 1.01 | S. cerevisiae deletion strains, locus YPL051W, strain arl3, active compounds read low 0.991 | S. cerevisiae deletion strains, locus YPL055C, strain LGE1, active compounds read low 1.02 | S. cerevisiae deletion strains, locus YPL078C, strain atp4, active compounds read low 1 | S. cerevisiae deletion strains, locus YPL106C, strain sse1, active compounds read low 0.96 | S. cerevisiae deletion strains, locus YPL240C, strain hsp82, active compounds read low 0.983 | S. cerevisiae deletion strains, locus YPL241C, strain CIN2, active compounds read low 1.01 | S. cerevisiae deletion strains, locus YPL256C, strain CLN2, active compounds read low 0.969 | S. cerevisiae deletion strains, locus YPR119W, strain clb2, active compounds read low 1 | S. cerevisiae deletion strains, locus YPR141C, strain kar3, active compounds read low 1.02 | S. cerevisiae deletion strains, locus YPR163C, strain tif3, active compounds read low 1.02 | S. cerevisiae deletion strains, locus YPR167C, strain met16, active compounds read low 1.01 | S. cerevisiae deletion strains, strain wtn01, active compounds read low 1.03 | S. cerevisiae strains, strain wild type, active compounds read low 1
